# Screening results from PubChem.
# Most compounds without a hit are left out; they make up all but 1.1% or so of the library.
# MOR-DOR inv ag = inverse agonist of human OPRM1-OPRD1 heterodimerization. P35372+P41143. cell-based MOR-DOR heterodimer luminescence, inverse agonism. inhibition, % at 9.3 µM. 0.21% of 340,000 active. AID 504357; in the data active = inhibition above about 22%, passing the limit was not always enough;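 note: 0% = cells with DMSO and 100% = wells without cells with DMSO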
# Target sequence (P35372 whole entry, looked up): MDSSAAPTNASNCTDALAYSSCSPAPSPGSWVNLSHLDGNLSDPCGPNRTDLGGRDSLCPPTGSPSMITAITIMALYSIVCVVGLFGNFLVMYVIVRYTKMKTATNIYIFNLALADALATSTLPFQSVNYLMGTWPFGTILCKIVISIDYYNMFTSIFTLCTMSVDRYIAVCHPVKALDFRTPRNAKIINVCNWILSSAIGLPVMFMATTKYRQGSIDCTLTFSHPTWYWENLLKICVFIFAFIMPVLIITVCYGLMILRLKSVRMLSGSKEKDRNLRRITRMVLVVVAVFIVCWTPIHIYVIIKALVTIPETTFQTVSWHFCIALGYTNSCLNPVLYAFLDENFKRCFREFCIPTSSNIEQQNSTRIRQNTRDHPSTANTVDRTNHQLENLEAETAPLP
# Target sequence (P41143 whole entry, looked up): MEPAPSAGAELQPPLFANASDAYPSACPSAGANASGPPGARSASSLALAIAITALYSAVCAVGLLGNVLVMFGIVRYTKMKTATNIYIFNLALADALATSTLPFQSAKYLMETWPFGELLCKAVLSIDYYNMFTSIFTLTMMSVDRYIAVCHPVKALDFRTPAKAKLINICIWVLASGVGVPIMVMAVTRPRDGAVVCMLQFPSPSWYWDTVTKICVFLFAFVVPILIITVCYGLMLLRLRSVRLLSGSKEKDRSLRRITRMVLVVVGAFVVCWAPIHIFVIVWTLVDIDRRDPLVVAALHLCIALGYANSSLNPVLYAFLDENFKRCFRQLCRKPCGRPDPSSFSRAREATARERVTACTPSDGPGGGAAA
# OPRM1-OPRD1 ag = OPRM1-OPRD1 heterodimerization agonism. cells, luminescence. activation, % at 9.3 µM. 0.3% of 340,000 active; in the data active = activation above about 18%;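 note: 0% = vehicle-treated cells and 100% = reference agonist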
# HTR5A ag = activates human HTR5A in OPRM1-OPRD1 agonist counter-screen; HTR5A agonist assay, luminescence, cell-based; activation, % at 9.3 µM; 0.61% of 340,000 active; P47898; AID 504692; in the data active = activation mostly above about 9.5%, no sharp cut-off; inactive = mostly below about 7.6%;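 note: 0% = cells with vehicle only and 100% = reference agonist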
# HTR5A inv ctr = counter-screen for OPRM1-OPRD1 inverse agonists: human HTR5A inverse agonism | P47898 | HTR5A cell line, luminescence | inhibition, % at 9.3 µM | 0.083% of 340,000 active | AID 504634; in the data active = inhibition mostly above about 23%, no sharp cut-off; inactive = mostly below about 18%;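 note: 0% = cells with DMSO and 100% = no-cell wells with DMSO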
# * hit, by the source's call.
SMILES,MOR-DOR inv ag,OPRM1-OPRD1 ag,HTR5A ag,HTR5A inv ctr
O=C(c1cccc(Cl)c1)N(Cc1cccs1)C1CCS(=O)(=O)C1 (stereo not given),-12,2,-3,8
O=C1Nc2ccccc2C1=Nc1ccc(Br)cc1,55*,-11,-5,21
C[C@]1(CO)CCC[C@@]2(C)C1CC[C@@H](CO)[C@@H]2CCc1ccoc1 (stereo not given in full),-1,0,9.8*,-38
CC(=O)NNC(=S)NC(=O)C(c1ccccc1)c1ccccc1,20,-4,-8,20
CC(C)/C=C/CN1CCN(CCCc2ccccc2)C(CCO)C1 (stereo not given),9,-2,-4,14
CC(=O)NC1C(=O)N=C(SCC(=O)Nc2c(C)cccc2C)NC1=O (stereo not given),15,-3,-2,5
Cn1cc(C(=O)C(=O)NCCc2ccccc2)c2ccccc21,9,-2,-2,9
Clc1ccc(/C=C/c2nc3ccccc3[nH]2)c(Cl)c1,-33,7,13*,-17
COc1ccc(N(CC(=O)NCCSc2ccccn2)S(=O)(=O)c2ccc(C)cc2)cc1OC,14,-3,14*,-9
COc1cccc(/C=N/NC(=O)CCn2c3ccccc3c3ccccc32)c1,-23,4,12*,-21
O=c1cc(O)n(Cc2ccc(F)cc2)c(=O)[nH]1,11,-2,3,-12
COc1cc([C@H]2c3[nH]c4ccccc4c3C[C@H]3C(=O)N4[C@@H](c5cc(OC)c(OC)c(OC)c5)c5[nH]c6ccccc6c5C[C@H]4C(=O)N23)cc(OC)c1OC,-128,21*,10,-28
O=C(CCNS(=O)(=O)c1ccccc1F)NC1CCCCCC1,-21,5,11,-27
CCCC(=O)Nc1sc2c(c1C(=O)Nc1ccccn1)CCCC2,-13,3,2,-43
CCC(C)(C)C(=O)Nc1ncc(S(=O)(=O)c2ccc([N+](=O)[O-])cc2)s1,-55,9,3,-38
CC(OC(=O)CNC(=O)c1ccc2ccccc2c1)C(=O)NC1CCCCC1C (stereo not given),6,-1,3,-10
CC(=O)N(C)c1ccc(NC(=S)Nc2cccc3ccccc23)cc1,-36,7,14*,-24
CC(C)c1ccc(S(=O)(=O)/N=C2/C=C(Sc3ncn[nH]3)C(=O)c3ccccc32)cc1,-127,25*,3,19
Cc1cc(C)c(S(=O)(=O)N2CCCOC2CNC(=O)C(=O)NCCc2c[nH]c3ccccc23)c(C)c1 (stereo not given),-19,4,12*,-16
CC(C)(C)c1ccc(/C=C/C(=O)Nc2ccncc2)cc1,-49,10,13*,-25
COc1ccc(N(C(=O)CCl)C(C(=O)NCCc2ccccc2)c2cccs2)cc1 (stereo not given),-360,68*,55*,-66
CCOC(=O)C1(CCOC)CCN(Cc2cccc(OCc3ccccc3)c2)CC1,-30,6,5,-17
COc1ccc(CN2C(=O)C(C)Nc3ncnc(N4CCN(c5ccccn5)CC4)c32)cc1 (stereo not given),70*,-12,-22,63*
Cc1ccc(C)c(Cn2cnc3c(nnn3-c3ccc(F)cc3)c2=O)c1,-32,6,10*,-26
Cc1cccc(NS(=O)(=O)c2cc(C(=O)N3CCCCCC3)ccc2C)c1,4,-1,-3,-38
SMILES,MOR-DOR inv ag,OPRM1-OPRD1 ag,HTR5A ag,HTR5A inv ctr
O=C(N[C@@H](Cc1ccccc1)C(=O)N1CCN(S(=O)(=O)c2ccccc2F)CC1)c1ccco1,6,-1,0,1
COc1ccccc1NC(=O)CSc1nncn1N,10,-2,13*,-2
Cn1c(=O)c(N=O)c(N)n(Cc2ccccc2)c1=S,17,-3,0,-7
OCC1(CCc2ccccc2)CCN(Cc2cc(Cl)ccc2O)CC1,-13,3,4,3
CC1(C(=O)OCC(=O)NCCNC(=O)COC(=O)C2(C)CC2(Cl)Cl)CC1(Cl)Cl (stereo not given),6,-1,12*,-24
Cc1cc([N+](=O)[O-])nn1CC(=O)N(C)C1CCCCC1,13,-2,-4,11
CCOC(=O)c1ccccc1Nc1cn(C(C)=O)c2ccccc12,9,-2,-3,8
Cc1[nH]nc2c1C(c1ccsc1)C1=C(CC(C)(C)CC1=O)N2 (stereo not given),4,-1,-2,5
O=[N+]([O-])c1ccc(COc2cccc3cccnc23)cc1,4,-1,-2,9
COc1ccc(CNC(=O)C2(CC3CC(c4ccccc4)=NO3)CCNCC2)cc1 (stereo not given),16,-3,3,-29
CC#CCN(Cc1ccco1)C(=O)c1ccc(OC2CCN(Cc3ccccn3)CC2)cc1,12,-2,9.8*,-30
Cc1nn(-c2ccccc2)c(C)c1NC(=O)COC(=O)Cc1ccccc1F,15,-3,12*,-15
O=C1N/C(=C\c2ccc(O)cc2)C(=O)c2ccccc21,-33,6,12*,18
COc1cccc(N2C(=O)Nc3ccc(Br)cc3C2(O)C(=O)NCCCN(C)C)c1 (stereo not given),6,-1,1,-5
N#Cc1ccc(CN2CCN(C(=O)c3ccc(S(=O)(=O)NCc4ccco4)cc3)CC2)cc1,-2,0,12*,-42
CN(C(=O)c1cccc(NC(=O)c2cccs2)c1)c1ccccc1,1,0,11*,12
COC(=O)CCC(=O)c1oc2ccc(Br)cc2c1N,13,-3,12*,-26
CCOC(=O)c1ccc(NC(=O)c2cccc(S(=O)(=O)N3CCN(C(C)=O)CC3)c2)cc1,-1,0,12*,-6
Oc1cccc(C(O)CNCc2ccc(OCc3ccc(Cl)cc3Cl)cc2)c1 (stereo not given),-59,10,12*,-36
COc1ccc2c(CC(=O)Nc3ccccc3OC)coc2c1,17,-3,-1,3
Cc1ccc(NC(=O)C(C)OC(=O)c2n[nH]c3ccccc23)cc1 (stereo not given),9,-2,-2,-11
COc1ccc2cc3cc(C(=O)NCC4COc5ccccc5O4)oc3nc2c1 (stereo not given),-37,7,13*,-48
CCC(=O)c1ccc(OCC(=O)OCC(=O)Nc2cccc(S(=O)(=O)N3CCOCC3)c2)cc1,15,-4,1,2
CCOC(=O)c1c(-c2ccc(C)o2)csc1NC(=O)COC(=O)c1cccs1,6,-1,11*,10
Cc1ccccc1N(CC(=O)NCCSc1ccccn1)S(=O)(=O)c1ccccc1,18,-4,2,-5
CCOc1cc(C(=O)N(CC)CC(=O)Nc2c(F)cccc2F)ccc1OCC(=O)N1CCCCC1,11,-2,-5,13
Cc1ccc(OCC(=O)N2CCN(c3nnc(-c4ccccc4)c4ccccc34)CC2)cc1,-1,0,9.0*,4
COC(=O)[C@@]1(Cc2ccc(OC)cc2)[C@H]2c3cc(C(=O)N(C)C)[nH]c3C[C@H]2CN1C(=O)c1ccccc1,19,-3,14*,-9
O=C(c1ccc(-c2cccc(C(F)(F)F)c2)o1)N1CCCC(C(F)(F)F)C1 (stereo not given),-33,6,11*,-29
CC(=O)Oc1ccc(C(=O)N2c3ccccc3NC(=O)C2C)cc1 (stereo not given),1,0,-2,7
